Screen size: about 52,000 compounds; about 4,300 (8.3%) were called active. The full list was thinned out, with actives kept by preference. Values without a mark were called inactive. Cut-off read from the data, not from the text of the source: active = survival mostly below about 52% (no sharp cut-off); inactive = mostly above about 56%.
What follows are compounds tested on DeltatarO mutant (assay: growth inhibition of S. aureus wild type versus tarO mutant, primary screen, teichoic acid synthesis inhibitors, RN4220, OD600 (AID 463173)). Conditions: OD600, 18 h, hits give low values, screened at 18.75 µg/mL (by protocol).

Compound | survival
Cc1ccc(NC(=O)CN(Cc2ccccc2)S(=O)(=O)c2ccc3nc(C)sc3c2)c(C)c1 | 83%
COc1ccc(CCn2c(=O)c3cccnc3n(CC(=O)Nc3ccc(C)cc3C)c2=O)cc1OC | 78%
COc1ccc(-c2ccc3c(N)c(C(=O)NCc4ccc(Cl)cc4)sc3n2)cc1 | 79%
O=C(NCCc1ccc(Cl)cc1)c1ccc(CS(=O)Cc2cccc(Cl)c2)o1 (configuration not stated) | 38% (active)
CCc1nn2c(=O)cc(COC(=O)c3ccc(NC(=O)CCc4ccccc4)cc3)nc2s1 | 99%
O=c1c2ccccc2n(Cc2ccccc2F)c(=O)n1-c1cccc(F)c1 | 68%
Cc1cc(/C=C(\C#N)C(=O)N2CCc3ccccc3C2)c(C)n1C | 87%
COc1ccc(CCNC(=O)CCn2c(=O)c3ccccc3n(Cc3ccccc3C)c2=O)cc1OC | 86%
O=C(Nc1ccccc1F)C(Cc1ccccc1)N1Cc2ccccc2C1=O (configuration not stated) | 60%
Cc1nn(C)c2c1c(-c1ccccc1)cc(=O)n2Cc1ccccc1F | 109%
Cc1cccc(CN2C(=O)c3ccccc3Sc3ccc(C(=O)NCc4cccs4)cc32)c1 | 93%
COc1ccccc1N1CCN(CCCNC(=O)Cn2ncc3c([nH]c4ccccc43)c2=O)CC1 | 55%
Cc1nn(C)c2c1c(C(F)(F)F)cc(=O)n2C(C)C(=O)N1CCN(c2ccccc2)CC1 (configuration not stated) | 86%
Cc1ccc(C)c(N2CCN(c3nc4ccc(C)cc4nc3-n3nc(C)cc3C)CC2)c1 | 102%
O=C(NCCc1ccc(Cl)cc1)C(=O)NCC(c1ccco1)S(=O)(=O)c1cccs1 (configuration not stated) | 20% (active)
CCOCCCNC(=O)C(c1ccc(OC)cc1)N(Cc1ccc2c(c1)OCO2)C(=O)c1ccc(NC(C)=O)cc1 (configuration not stated) | 50%
CC(C)(C)C1CCc2c(sc(NC(=O)CCC(=O)O)c2C(=O)Nc2ccccc2C(F)(F)F)C1 (configuration not stated) | -6% (active)
COc1ccc(-c2c(C)c3cc(OC(=O)N4CCOCC4)ccc3oc2=O)cc1 | 79%
Cc1cc(NS(=O)(=O)c2ccc(NC(=O)COc3c(C)cc(Br)cc3C)cc2)no1 | 110%
CCOC(=O)c1sc(NC(=O)C2c3ccccc3Oc3ccccc32)c(C#N)c1C | 72%
O=S(=O)(NCc1ccco1)c1ccc(-c2ccc(S(=O)(=O)NCc3ccco3)cc2)cc1 | 64%
CC(=O)c1ccc(S(=O)(=O)Nc2ccc(-c3cn4c(C)csc4n3)cc2)cc1 | -5% (active)
Cc1ccc(OCc2cc(=O)n3cc(C)sc3n2)c(C)c1 | 59%

Compound | survival
CCc1ccccc1NC(=O)c1cc(-c2ccc(Cl)s2)nc2ccccc12 | 71%
CCn1cc(S(=O)(=O)c2cccc(C)c2)c(=O)c2cc(F)c(N3CCCCC3C)cc21 (configuration not stated) | 83%
CCc1cccc2sc(N3CCN(C(=O)c4cc5ccccc5cc4OC)CC3)nc12 | 119%
CC1(C)CC(=O)c2cc(C(=O)NC(C)(C)C)c(=O)n(-c3ccccc3)c2C1 | 39% (active)
CCOc1ccc(NC(=O)c2ccc3[nH]c(C)cc(=O)c3c2)cc1 | 79%
O=C(NCc1ccco1)C1CCC(N2C(=O)c3ccccc3C2=O)CC1 (configuration not stated) | 63%
CCCCOC(=O)c1ccc(NC(=O)c2cc(-c3ccccc3)on2)cc1 | 91%
CC1CCCN(S(=O)(=O)c2cc(C(=O)NCCc3ccccc3)n(C)c2)C1 (configuration not stated) | 73%
COc1ccc2c(c1)CCc1c(C(=O)Nc3c(C)nn(Cc4ccc(Cl)c(Cl)c4)c3C)noc1-2 | 153%
COc1ccc(-c2onc(C)c2C)cc1S(=O)(=O)NC1CCCCC1 | 72%
CCCN(c1ccc(C(C)C)cc1)S(=O)(=O)c1ccc2c(c1)n(C)c(=O)c(=O)n2C | 84%
Cc1cccc(-n2ccnc2SCC(=O)Nc2nc3ccccc3s2)c1 | 93%
CCCCN1C(C(=O)c2ccccc2)=C(OC(=O)CC)c2ccccc2S1(=O)=O | -4% (active)
CCOc1ccccc1NC(=O)CSc1nc2c(oc3ccccc32)c(=O)n1-c1ccc(C)c(C)c1 | 88%
Cc1ccc(CNC(=O)c2cc3sc(Cl)cc3n2C)cc1 | 80%
O=c1c(S(=O)(=O)c2cccc(Cl)c2)cn(Cc2ccccc2)c2cc(N3CCCCC3)c(F)cc12 | 89%
COc1ccc(NC(=O)CSc2nc3ccccc3[nH]2)cc1 | 70%
COc1ccc(NS(=O)(=O)c2ccc(-c3cnc(C4CC4)o3)cc2)cc1Cl | 124%
CCOc1ccc(C(=O)Nc2ccc3c(c2)OCCO3)cc1Br | 37% (active)
Cc1ccc(CCNC(=O)C2CCCN(Cc3nc(-c4cccc(Cl)c4)oc3C)C2)cc1 (configuration not stated) | 25% (active)
Cc1ccc(C(=O)N2CCN(c3ccccc3)CC2)cc1 | 87%
COc1ccc(-c2noc(CNC(=O)COc3cccc(C)c3C)n2)cc1 | 51%
Cc1ccc(CNC(=O)CCCn2c(=O)[nH]c3ccc(Br)cc3c2=O)cc1 | 87%

Compound | survival
O=C(Nc1ccc2nc(SCCOc3ccccc3Cl)sc2c1)c1ccc2c(c1)OCO2 | 68%
CC(=O)Nc1ccc(C)cc1-c1nc2ccccc2n(CC(=O)c2ccc(Cl)cc2)c1=O | 82%
CCN(CC)S(=O)(=O)c1ccc2c(c1)N(CC(=O)NCCc1ccccc1)C(=O)CO2 | 76%
Nc1c(C(=O)Nc2ccc(Cl)cc2F)sc2nc(-c3cccs3)ccc12 | 58%
O=C(Nc1ccc(C(F)(F)F)cc1)C1(c2cccs2)CCOCC1 | 87%
COc1ccc(C)cc1NC(=O)CSc1nc(=O)n(Cc2ccco2)c2c1CCC2 | 116%
CCOC(=O)c1ccccc1NC(=O)CN1CCCN(Cc2cc(C)ccc2C)S1(=O)=O | 126%
COc1ccc(C)cc1Nc1nc2ccccc2c2nnc(C)n12 | 135%
CCCN(C(=O)Cc1c(C(=O)O)[nH]c2ccc(Cl)cc12)c1ccc(OCC)cc1 | 47% (active)
Brc1ccc(-c2nc(N3CCN(c4ccccc4)CC3)c3ccccc3n2)cc1 | 117%
CC(C)OC(=O)CSc1n[nH]c(-c2cccnc2)n1 | 108%
CCn1c(NCc2cccc(Cl)c2)nc2ccccc21 | 102%
COc1ccc(-c2cn(-c3ccc(C)cc3)c(S(=O)(=O)CC(=O)Nc3ccc(F)cc3)n2)cc1 | 150%
Cc1cc(C)c2c(=O)c3c(oc2c1)C(=O)N(Cc1ccco1)C3c1ccccc1F (configuration not stated) | 106%
Cc1ccc2c(CC(=O)N(Cc3ccc(Cl)cc3)Cc3ccco3)coc2c1 | 99%
CCOC(=O)c1[nH]c2c(c1Cc1ccccc1)C(=O)CC(c1ccc(Cl)cc1)C2 (configuration not stated) | 92%
CCOC(=O)c1c(C)oc2ccc(N(C(=O)c3ccncc3)S(=O)(=O)c3ccc(CC)cc3)cc12 | 60%
COc1ccc(C(=O)NNc2ncnc3c2cnn3-c2ccc(C)cc2C)cc1 | 0% (active)
O=C(NC1CCCCC1)N1CCN(c2ccccn2)CC1 | 94%
CCc1ccccc1N(C)C(=O)c1ccc2c(=O)n3c(nc2c1)CCCCC3 | 81%
COc1ccccc1CNC(=O)c1ccc2c(c1)CCN2S(=O)(=O)c1ccc(Cl)cc1 | 82%
CCOC(=O)Cn1c(=O)oc2cc(S(=O)(=O)NC(C)c3ccccc3)ccc21 (configuration not stated) | 66%
Cc1ccc(NC(=O)Cn2c(=O)n(Cc3ccc(C(=O)NCc4ccc5c(c4)OCO5)cc3)c(=O)c3ccccc32)cc1 | 102%

Compound | survival
Cc1ccc(C)c(NC(=O)c2ccc3c(c2)CCCN3S(C)(=O)=O)c1 | 81%
Cc1nc2ccc(S(=O)(=O)NCC(=O)Nc3ccc(F)cc3F)cc2s1 | 120%
COc1ccccc1N1CCN(c2ncc3c(n2)CCN(Cc2ccccc2F)C3)CC1 | 89%
COc1ccc(OCc2ccc(-c3nc(C#N)c(N4CCN(c5ccccc5)CC4)o3)o2)cc1 | 77%
CCCSCCCNC(=O)C1CCN(C(=O)c2cc3sccc3n2C)CC1 | 109%
Cc1ccc(CNC(=O)CN2C(=O)CC(c3ccc(C)c(C)c3)=Nc3ccccc32)cc1 | 52% (active)
CC(=O)c1c(C)oc2ccc(N(C(=O)Oc3ccccc3)S(=O)(=O)c3ccc(Cl)cc3)cc12 | 75%
COc1ccc(C(=O)Nc2nc(-c3ccc(Br)cc3)ns2)cc1 | 58% (active)
Cc1ccc(C)c(N2CCN(CCCNC(=O)c3cnn(-c4ccccc4)c3C3CCN(C(=O)OC(C)(C)C)CC3)CC2)c1 | 104%
Cc1ccc(C)c(Cn2c(=O)cc(C)c3c(C)nn(C)c32)c1 | 91%
O=C(Nc1ccc(Cl)c(Cl)c1)N1CCC(c2ccccc2)C1 (configuration not stated) | 81%
Cc1ccccc1Cc1c(C)nc2nc(SCC(=O)NC(C)c3ccccc3)nn2c1C (configuration not stated) | 57% (active)
CCOc1ccc(Sc2cc(C(=O)NC(C)c3ccccc3)c3ccccc3n2)cc1 (configuration not stated) | 75%
CCCCNc1nc2c(c(=O)n(C)c(=O)n2C)n1CC(O)COc1ccccc1C (configuration not stated) | 42% (active)
COc1cccc(OC(=O)CSc2nnc(-c3ccc4c(c3)OCO4)o2)c1 | 59%
Cc1ccc(C)c(CN2C(=O)c3ccccc3S(=O)c3ccc(C(=O)N(C)Cc4ccccc4)cc32)c1 (configuration not stated) | 78%
Cc1c(CCNC(=O)c2ccc(Br)o2)sc2nc(-c3ccc(Cl)cc3)nn12 | 75%
COc1ccc(NC(=O)C(CC(C)C)NS(=O)(=O)c2ccc3c(c2)oc(=O)n3C)cc1Cl (configuration not stated) | 127%
O=C(Nc1nnc(S(=O)(=O)N2CCCCCC2)s1)c1ccccc1 | 38% (active)
Cc1cccc(NC(=O)Cn2c(=O)n(CCC(=O)N3CCc4ccccc4C3)c(=O)c3ccccc32)c1 | 88%
COC(=O)c1ccc2c(=O)n(CCCCCC(=O)NCc3ccc(Cl)cc3)c(=O)[nH]c2c1 | 74%
COc1ccc(CNCCC(c2ccc(C)cc2)c2ccco2)cc1 (configuration not stated) | 64%
CS(=O)(=O)c1ncc(Cl)c(C(=O)N(Cc2ccc(Cl)cc2)Cc2ccco2)n1 | 4% (active)

From PubChem BioAssay AID463173 (ICCB-Longwood Screening Facility, Harvard Medical School, 2010)
